Test results: PubChem BioAssay AID493162 (ICCB-Longwood Screening Facility, Harvard Medical School, 2011)
Among all 46,000 compounds or so, about 430 (0.93%) were called active. Shown is part of a subset that was picked to be rich in actives. A number with no mark means an inactive call. Rule as the data show it: active = normalized absorbance mostly below about 85% (no sharp cut-off); inactive = mostly above about 86%.

Test system: Vaccinia virus DNA polymerase (E9) processive complex
Assay: vaccinia E9 polymerase processive synthesis inhibitors, primary screen, biochemical, absorbance (AID 493162)
Conditions: in vitro processive DNA synthesis, absorbance read-out; hits give low values; concentration not given here

SMILES	normalized absorbance
COc1ccc(NS(=O)(=O)c2ccc(Oc3c(C#N)cccc3C#N)cc2)cc1	104%
O=S(=O)(c1cccc2cccnc12)N1CCN(c2cccc(Cl)c2)CC1	101%
O=P(O)(CN1CCCCCC1)C1Cc2ccccc2C1	84.6%
CCN1CCN(CCNC(=O)c2ccc3c(c2)NC(=O)/C(=C\c2cccc(Cl)c2)S3)CC1	79.8%
COCc1cc(Cl)nc(-c2ccccc2)n1	103%
Clc1ccc2oc(-c3ccccc3)c/c(=N\c3nccs3)c2c1	99.8%
Cc1ccc(S(=O)(=O)N2CCCC(C(=O)N(C)c3ccccc3)C2)cc1 (stereo unspecified)	101%
CCOC(=O)CSc1nc2ccccc2n1C(=O)Oc1ccccc1	95.5%
CC(C)=CCC(O)C1=CC(=O)c2c(O)ccc(O)c2C1=O (stereo unspecified)	81.9% (active)
CC12CCC3C(CCC4CCCCC43C)C1C/C(=C\c1ccc[nH]1)C2=O (stereo unspecified)	101%
O=C(O)c1ccc(N=Cc2ccc(OC(=O)c3sc4ccccc4c3Cl)cc2)cc1	100%
CCc1ccc(/C=C2\SC(=S)N(CCCC(=O)Nc3cccnc3)C2=O)cc1	99.7%
CC(C)(C)c1cn2c3ccccc3nc2n1CCCO	96.5%
Clc1ccc(-c2ncc3ccccn23)c(Cl)c1	101%
Cc1ccc(S(=O)(=O)NCc2ccc(C(=O)NC3CCC(C)CC3)cc2)cc1 (stereo unspecified)	99%
CC[n+]1c(C)n(-c2ccccc2)c2ccc(N)cc21	99.4%
O=C(NCCCN1CCOCC1)c1cc2c(s1)CCC2	82.2%
Brc1ccccc1C1OCC2(CO1)COC(c1ccccc1Br)OC2 (stereo unspecified)	100%
CNC(=O)Nc1ccc(C(=O)NC)cc1	101%
O=C(N=C1SC2CS(=O)(=O)CC2N1c1ccccc1)c1ccccc1 (stereo unspecified)	112%
CC(NC(=O)Nc1ccc2c(c1)N(C)C(=O)c1ccccc1S2)c1ccccc1 (stereo unspecified)	110%
